Data on 44 compounds can be found in PubChem BioAssay AID1476 (National Center for Advancing Translational Sciences (NCATS), 2009).

In all, about 200,000 compounds went through this assay and about 4,500 (2.2%) were called active. Another 12% or so got no clear call; they are omitted. For the sample, actives were picked, then their nearest neighbours and some compounds at random. Unmarked numbers belong to inactive results. The call rests on the fitted dose curve; in most records, active means well fitted inhibition curve with a large enough effect; inconclusive means small, poorly fitted or top-dose-only effect, or effect the other way; inactive means flat fitted curve, though single readings scatter.
Potency means the concentration at half of the fitted maximal effect.

Cruzipain (Trypanosoma cruzi), sequence (P25779 123-467 limits assumed): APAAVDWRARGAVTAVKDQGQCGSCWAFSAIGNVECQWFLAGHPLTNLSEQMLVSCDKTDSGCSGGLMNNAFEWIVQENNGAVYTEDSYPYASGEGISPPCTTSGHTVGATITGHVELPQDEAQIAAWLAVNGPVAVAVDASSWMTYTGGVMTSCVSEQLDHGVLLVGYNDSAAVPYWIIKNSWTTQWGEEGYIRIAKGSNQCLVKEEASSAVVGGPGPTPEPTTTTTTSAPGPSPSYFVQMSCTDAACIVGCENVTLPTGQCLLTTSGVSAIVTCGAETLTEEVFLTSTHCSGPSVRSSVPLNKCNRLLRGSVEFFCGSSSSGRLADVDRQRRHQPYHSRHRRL

The assay has as its target Cruzipain (Trypanosoma cruzi) (UniProt P25779). Put plainly: qHTS Assay for Promiscuous and Specific Inhibitors of Cruzain (without detergent). Further: nearly all actives have a fitted effect of over 40% in size. Particulars: purified cruzain, Z-FR-AMC fluorescence, no detergent. Here is the method: Cruzain is a cysteine protease from the tropical parasite Trypanosoma cruzi. Dual qHTS experiment was performed against the NCGC compound collection in order to 1) identify novel inhibitors of the enzyme and 2) profile the compound collection for promiscuous inhibitors operating via colloidal aggregation (by performing detergent-free and detergent-containing comparison screens). Cruzain was assayed by the use of fluorogenic coumarin-based substrate Z-FR-AMC: proteolytic cleavage releases AMC, whose fluorescence is measured at 360 nm excitation and 450 nm emission. Purified cruzain was supplied by the labs of Prof. James McKerrow and Brian Shoichet, UC San Francisco.
This assay had 0.00005% Triton X-100 concentration. See also releated assay "qHTS Assay for Promiscuous and Specific Inhibitors of Cruzain (with detergent)" with 0.01% Triton X-100.
See following references for additional details:
Assay Provider: Shoichet, Brian; University of California, San Fancisco
Screening Center PI: Austin, C.P.
Screening Center: NIH Chemical Genomics Center [NCGC]
Buffer: 100 mM Sodium Acetate, pH 5.5, 5 mM DTT, Triton X-100 concentration: 0.01%.
Buffer in columns 3 and 4 as negative control (no enzyme).
Substrate solution: 2 uM final concentration of Z-FR-AMC (catalog number I-1160, Bachem) dispensed throughout the plate.
Enzyme: 1.5 nM Cruzain final concentration in columns 1, 2, 5-48. Column 1 is neutral (100% activity). Column 2 contained titration of covalent inhibitor K11777, starting concentration 1 mM, then 1:2 dilution in duplicate).
Three uL of enzyme or buffer were dispensed to 1536-well Greiner black solid bottom plates. Compounds and controls (23 nL) were transferred via Kalypsys PinTool. The plates were incubated for 15 min at room temperature, and then 1 uL of substrate solution was added to start the reaction. The plates were immediately transferred to and read 4 times every 30 seconds for 2 min on ViewLux High-throughput CCD imager (Perkin-Elmer) using 360 nm excitation and 450 nm emission fluorescence protocol. The fluorescence intensity difference between the third and the first time points (time lapse of 60 seconds) was used to compute reaction progress.
Consider `COc1ccc(/C=N/NC(=O)c2ccc(Cl)cc2)cc1COC(C)=O`, for which the max response, negative = inhibition is 7.25%.
On the same count and under the same terms, to `O=C(NCCc1ccccc1)c1ccc2c(c1)N(Cc1ccc(F)cc1)C(=O)c1ccccc1S2(=O)=O` belongs 2.91%; to `Cc1nn(-c2ccccn2)c2c1C(c1ccncc1)C1=C(CC(C)(C)CC1=O)N2` (centres undefined), -9%; to `COc1cccc(-c2cc(C(=O)N/N=C/c3ccc(OC)c(COC(C)=O)c3)c3ccccc3n2)c1`, -16%.
Still for that read-out and setting: the result for `Cc1ccc2nc(/C(C#N)=C/c3ccccc3F)[nH]c2c1` reads -17.7%; that for `CCN(CC)S(=O)(=O)c1ccc2c(c1)c(=O)c(C(=O)N1CCN(c3cccc(Cl)c3)CC1)cn2C`, 15.1%.
Same read-out and setting: the result for `Cc1cccc(N2CCN(C(=O)Cn3ncc4c5ccccc5n(C)c4c3=O)CC2C)c1` (centres undefined) reads 2.09%.
Turning to `CC(C)=CC(=O)Nc1nnc(-c2ccc(F)cc2)s1`, the Potency is 12.6 µM (active).
In the case of `O=c1cc(CN2CCN(c3cccc(Cl)c3)CC2)c2cc3c(cc2o1)CCCC3`, the Potency is 12.6 µM (active).
`Cc1cccc(OCCCC(=O)Nc2sc3c(c2C(N)=O)CCC(C)C3)c1` (centres undefined): the max response, negative = inhibition was 14.1%.
On the same count and under the same terms, to `COCCNc1ncnc2c1c(-c1ccccc1)cn2-c1ccc(C)c(Cl)c1` belongs 6.98%.
Same read-out and setting: to `OCCNc1nc2ccccc2[nH]1` belongs -0.339%; to `COc1ccc(OCCCC(=O)NCCc2ccccc2)cc1`, -1.93%.
For the compound `CCOc1cc(/C=C2/N=C(c3ccc(C(C)(C)C)cc3)OC2=O)cc(Cl)c1OS(C)(=O)=O`, the max response, negative = inhibition is 1.67%.
Turning to `O=C1/C(=C/c2ccc3c(c2)OCO3)CCC/C1=C\c1ccc2c(c1)OCO2`, the max response, negative = inhibition was -11.7%.
Still for that read-out and setting: to `COc1ccccc1C(=O)OCc1cc(=O)n2nc(-c3cccs3)sc2n1` belongs -3.73%; to `CC(C)CC(NS(=O)(=O)c1ccc2c(c1)oc(=O)n2C)C(=O)NCc1ccccc1Cl` (centres undefined), -14%; to `CCc1ccc(NC(=O)N2CCN(C(=O)c3nsc4ccccc34)CC2)cc1`, -5.87%.
For the compound `COc1ccc(S(=O)(=O)N2CCN(c3ncnc4c(-c5ccccc5)nsc34)CC2)cc1`, the Potency is 20 µM (active).
Take `c1ccc(CSc2ncnc3c2sc2nc(N4CCOCC4)c4c(c23)CCCC4)cc1`: the Potency was 3.16 µM (active).
On to `Cc1ccc(S(=O)(=O)N2CCC(Oc3ccc(-n4cnnn4)cc3)CC2)cc1`, for which the max response, negative = inhibition was 8.75%.
For `Fc1ccc(-c2nn(-c3ccccc3Cl)c3c2cnc2ccccc23)cc1`, the max response, negative = inhibition was 4.61%.
As to `CC(C)NC(=O)C(=O)NCCN1CCN(S(=O)(=O)c2ccc(Cl)cc2)CC1`, the max response, negative = inhibition is -2.28%.
Same read-out and setting: to `Cc1cccc(-n2ncc(C(=O)N3CCN(c4ccc(Cl)cc4)CC3)c2C2CCN(C(=O)OC(C)(C)C)CC2)c1` belongs -21.4%; to `Cc1cccc2c1-c1sc(C(=O)Nc3ccc(F)cc3F)cc1CO2`, -26.4%; to `COCCNC(=O)CCCN1C(=O)c2ccccc2Sc2ncccc21`, 15.3%.
The same measure, in the same setting: the result for `COc1ccc(-n2ccnc(NCCc3ccc(Cl)cc3)c2=O)cc1OC` reads 16.8%; that for `CCSc1nnc2c(n1)OC(c1ccc(OCC(=O)O)cc1)Nc1ccccc1-2` (centres undefined), -6.38%.
Consider `Cc1nn(CC(=O)O)c(=O)c2cc3cc(F)ccc3n12`, for which the max response, negative = inhibition is -12.5%.
For `COc1ccc(S(=O)(=O)Nc2ccc3c(c2)OCO3)cc1Cl`, the Potency is 15.8 µM (active).
As to `Cc1nc(C)c(-c2csc(NCCc3ccccc3)n2)s1`, the max response, negative = inhibition is -11.5%.
For `N#C/C(=C1\CCCN1)c1nc(-c2ccccc2)cs1`, the max response, negative = inhibition was -17.6%.
Still for that read-out and setting: to `Cc1cccc(NC(c2cccc(F)c2)c2ccc3ccc(C)nc3c2O)n1` (centres undefined) belongs 9.47%.
Turning to `CN(C)c1ccc(NC(=S)N(CCc2ccccc2)C2CC(=O)N(c3c(Cl)cccc3Cl)C2=O)cc1` (centres undefined), the Potency was 15.8 µM (active).
For the compound `Cc1cnc(NC(=O)CSc2nnc(-c3ccc(Cl)cc3Cl)n2N)s1`, the max response, negative = inhibition is -2.62%.
On the same count and under the same terms, to `O=C(CSc1nc(Nc2ccc(F)c(F)c2)c2ccccc2n1)c1ccc(Cl)cc1` belongs -24.6%; to `COc1ccc(S(=O)(=O)N(C)CC(=O)Nc2ccc3c(c2)OCCO3)cc1OC`, -3.41%.
Same read-out and setting: the result for `CC(=O)CCC(=O)c1ccc2ccccc2c1` reads 1.86%.
Take `COc1ccccc1CC(=O)Nc1ccc([N+](=O)[O-])cc1OC`: the max response, negative = inhibition was -6.07%.
`O=C(NC(=S)Nc1cc(C(F)(F)F)ccc1N1CCOCC1)c1ccc(-c2cccc(Cl)c2)o1`: the Potency was 10 µM (active).
For the compound `O=C(NCCc1ccccc1)/C(=C\c1ccc([N+](=O)[O-])cc1)NC(=O)c1ccccc1`, the max response, negative = inhibition is -28.6%.
Same read-out and setting: to `Cc1nnc(SCC(=O)N2c3ccccc3C(C)(c3ccc(Cl)cc3)CC2(C)C)s1` (centres undefined) belongs -0.125%.
For the compound `COc1cccc(C(=O)c2cc3ccc(O)cc3oc2=O)c1`, the max response, negative = inhibition is -3.19%.
For the compound `O=C(/C=C/Nc1ccccc1)c1cnc(-c2ccccc2)s1`, the Potency is 12.6 µM (active).
